What all share (assay): NCI-60 one-dose screen, 48 h (100 = growth as untreated, 0 = no growth, -100 = all killed)
Holding throughout (details): 10 µM unless noted

Assay [1] has as its system NCI-H23 lung.
The subject of assay [2] is NCI-H226 lung.
The subject of assay [3] is NCI-H322M lung.
For assay [4], the system named is HOP-62 NSCLC.
Assay [5] concerns NCI-H460 lung.
For assay [6], the system named is HOP-92 NSCLC.
Assay [7] deals with NCI-H522 lung.
The subject of assay [8] is A549/ATCC NSCLC.
Assay [9] concerns 786-0 renal.
Assay [10] has as its system COLO 205 colon.

About 83,000 compounds went through this panel and 20% of them were active in at least one assay; those are over-represented in the sample as a whole.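 The endpoint reported here, percent growth, reads 100 for growth as untreated, 0 for no net growth and -100 for all cells dead.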 A number with no mark means an inactive call. The source made the active and inactive calls. Rule for the calls: active = growth percent below 10; inactive = the rest.

On to `O=C(N/N=C/c1ccoc1)c1[nH]c2ccc(Br)cc2c1-c1ccccc1`, for which the growth was -96.6% (active) in assay [1]; -66.2% (active) in assay [2]; -86.4% (active) in [3]; -70.6% (active) in assay [4]; -83.2% (active) in assay [5]; -62.4% (active) in [6]. The growth in assay [7] is -82.2% (active); in assay [8], -60.4% (active); in assay [9], -76.5% (active); in assay [10] it was -68.9% (active).

In the case of `O=C(c1ccc(Cl)cc1)C1[C@H](c2ccccc2Cl)[C@@H](c2ccccc2)NC12C(=O)Nc1ccccc12` (stereo not given in full), the growth in [1] was -50.2% (active); in assay [2], -67.5% (active); in [3], 12.5%; in [4] it was -40.9% (active); in assay [5], -57.2% (active); in [6], -48% (active). The growth in [7] was -30.9% (active); in [8], 3.68% (active); in assay [9], -58.4% (active); in [10], -87.8% (active).

Consider `CN1CCN(CCS(=O)(=O)Nc2cc(-c3ccc4ncnc(Nc5ccc(F)c(Cl)c5)c4c3)cnc2Cl)CC1`, for which the growth in [1] was 13%; in assay [2], 48.9%; in [3], -15.5% (active); in assay [4] it was 39.9%; in [5] it was 54.7%; in [6] it was -10.2% (active). The growth in assay [7] was 10.1%; in assay [8], 55.6%; in assay [9], 19.4%; in assay [10], -31.9% (active).

As for `NS(=O)(=O)c1ccc(N2N=C(c3ccc(NC(=O)Nc4ccccc4)cc3)CC2c2ccc(Br)cc2)cc1` (stereo not given), the growth in assay [1] was -95.2% (active); in assay [2], -84.2% (active); in assay [3], -87.3% (active); in assay [4], -70.3% (active); in assay [5] it was -83.9% (active); in assay [6] it was -87% (active). Further, the growth is -79.7% (active) in assay [7], -57.7% (active) in assay [8], -85.7% (active) in [9] and -53.5% (active) in assay [10].

With `COc1ccc(-c2cc(C(=O)OCc3ccc(Br)cc3)nn2-c2ccc(S(C)(=O)=O)cc2)cc1OC`, the growth in assay [1] was 93.6%; in assay [2], 82%; in assay [3], 90.9%; in assay [4] it was 75.9%; in [5], 91.1%; in assay [6] it was 69.5%. For the same molecule, the growth in assay [7] is 52.8%; in assay [8], 78.6%; in assay [9] it was 75%; in assay [10] it was 110%.

Turning to `CCCN(CCC)S(=O)(=O)c1ccc(C(=O)O)cc1.CCCN(CCC)S(=O)(=O)c1ccc(C(=O)O)cc1.[Cl][Pt+2][Cl].[NH2-].[NH2-]`, the growth in [1] is -44.1% (active); in assay [2], 23.2%; in assay [3] it was 42.6%; in assay [4] it was 30.4%; in assay [5], 0.596% (active); in assay [6], 5.16% (active). Moreover, the growth in assay [7] is -54.9% (active); in assay [8], 33%; in assay [9] it was 14%; in [10], -57.7% (active).

As for `CC1=C(C(=O)OC(C)C)C(c2ccc(O)cc2)NC(=O)N1` (stereo not given), the growth is 101% in assay [1]; 105% in assay [2]; 106% in assay [3]; 99.4% in [4]; 117% in assay [5]; 105% in assay [6]. The growth in [7] was 81.3%; in assay [8] it was 101%; in assay [9], 99.5%; in [10], 114%.

Turning to `COc1cc(/C=C/C(=O)c2cnn(-c3cc(=O)[nH]c4ccc(Cl)cc34)c2C)cc(OC)c1OC`, the growth was -55.9% (active) in [1]; -24.2% (active) in assay [2]; 7.2% (active) in [3]; -68.3% (active) in [4]; -39.1% (active) in assay [5]; -11.9% (active) in [6]. In addition, the growth was -62.9% (active) in assay [7], -17.1% (active) in assay [8], -43.9% (active) in assay [9] and -67.7% (active) in assay [10].

`CCc1ccccc1-c1nc(CN[C@@H]2C[C@@H]3C[C@H]([C@H]2C)C3(C)C)c(C)o1`: the growth in assay [1] was -78.7% (active); in assay [2], -68.7% (active); in [3], -92.5% (active); in [4], -78.9% (active); in assay [5], -54.5% (active); in assay [6], -81.5% (active). Further, the growth in assay [7] is -85.9% (active); in assay [8] it was -49.7% (active); in assay [9], -82.1% (active); in assay [10], -74.8% (active).

Take `COc1ccc(Nc2nnc(-c3c[nH]c4ccccc34)o2)cc1`: the growth was 82.7% in [1]; 74.9% in assay [2]; 89.8% in assay [3]; 77.8% in assay [4]; 96.3% in [5]; 84.5% in assay [6]. For the same molecule, the growth in [7] is 32.2%; in [8], 89.3%; in assay [9], 91.9%; in [10] it was 113%.

Regarding `COc1cc(C2CC(c3ccc(Cl)cc3)=Nc3c(N)nc(N)nc3N2)ccc1Oc1nc(Nc2ccc(F)cc2)nc(N(C)C)n1` (stereo not given), the growth in [1] is 76.6%; in assay [2], 60.9%; in assay [3], 93.8%; in assay [4] it was 74.1%; in [5] it was 13.5%; in [6], 12.6%. The growth in assay [7] was 38.9%; in [8] it was 47.2%; in [9], 38.2%; in [10], 55.4%.

For the molecule `COc1cc(C=O)ccc1OC(=O)c1cc(-c2ccc(C)cc2)n(-c2ccc(S(C)(=O)=O)cc2)n1`, the growth is 101% in [1]; 138% in assay [2]; 101% in assay [3]; 102% in assay [4]; 110% in assay [5]; 98.3% in assay [6]. Besides, the growth in [7] was 93.3%; in assay [8] it was 103%; in assay [9] it was 102%; in assay [10] it was 126%.

Turning to `COc1ccc2c(c1)C(Sc1ccc(Cl)cc1)c1c(nc(N)c(C#N)c1N)O2` (stereo not given), the growth is 74.6% in [1]; 64.9% in assay [2]; 86.4% in [3]; 61.8% in assay [4]; 63.2% in assay [5]; 76.7% in assay [6]. Also, the growth in assay [7] is 54.5%; in assay [8], 53.7%; in assay [9], 61.8%; in assay [10], 87.2%.

(Values after PubChem BioAssay (NCI).)
